TPT1 inhibitor: Candida albicans TPT1 enzyme inhibitors, primary screen, biochemical, fluorescence polarization. tRNA 2'-phosphotransferase TPT1 (Candida albicans SC5314). AID 1962, 2009. recombinant caTPT1, FP RNA substrate dephosphorylation. actives 0.81% (n = 300,000). inhibition, % at 5 µM;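 active means inhibition above the mean of all tested compounds plus 3 SD, set per screening campaign, cut at about 24% in these data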;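 further: plate controls were DMSO alone for no effect and ferristatin control at 100 nM for full effect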
CRFBP-R2 agonist: agonists of CRF-BP/CRF-R2 complex, primary screen, cell-based, HEK293, calcium dye fluorescence, uHTS | CRF-binding protein / CRF receptor 2 complex (human) | calcium dye fluorescence (FLIPR); percent of saturating CRF peptide response | activation, % at 13.2 µM | actives 0.46% (n = 350,000) | AID 588473, 2011;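 active means activation of at least 50%, plus an integration ratio under a set limit after plate pattern correction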;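 further: plate controls were neutral control wells without compound for no effect and CRF at EC100 for full effect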
IDE inh: human IDE inhibitors in live cells, primary screen, fluorescence polarization, HEK cells, FAbetaB substrate; Insulin-degrading enzyme (Homo sapiens), P14735; FAbetaB cleavage; inhibition, % at 5.59 µM; actives 0.41% (n = 320,000); AID 434962, 2010;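 active means percent inhibition above the average of all tested compounds plus 3 SD, set per screening campaign, cut at about 16% in these data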;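 further: IDE supplied by intact live HEK cells; FP after avidin binding of uncleaved biotin substrate so inhibition keeps polarization high; 0% = DMSO wells and 100% = 60 µM reference IDE inhibitor Ii1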
HNF4A DNA FP: change in binding of human HNF4A to DNA, primary screen, biochemical, fluorescence polarization, FITC-DNA; 1 h; activity change, % at 10 µM; actives 0.3% (n = 360,000); AID 1224865, 2016; in the data active means activity change above about 30%, passing the limit was not always enough
Target sequence (P41235 whole entry, looked up): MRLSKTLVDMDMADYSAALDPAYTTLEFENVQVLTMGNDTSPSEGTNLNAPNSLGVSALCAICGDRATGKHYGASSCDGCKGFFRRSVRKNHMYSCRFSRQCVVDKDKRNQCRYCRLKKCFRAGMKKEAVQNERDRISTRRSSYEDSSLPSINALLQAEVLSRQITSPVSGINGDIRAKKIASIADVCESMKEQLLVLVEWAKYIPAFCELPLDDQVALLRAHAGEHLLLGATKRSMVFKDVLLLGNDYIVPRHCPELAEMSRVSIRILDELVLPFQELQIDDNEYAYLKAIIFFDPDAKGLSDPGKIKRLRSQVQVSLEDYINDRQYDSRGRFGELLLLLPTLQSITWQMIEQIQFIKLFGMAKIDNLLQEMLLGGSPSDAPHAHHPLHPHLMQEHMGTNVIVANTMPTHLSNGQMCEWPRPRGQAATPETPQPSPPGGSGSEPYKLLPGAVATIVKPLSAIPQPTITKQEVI
IDE cell activ: human IDE activators in live cells, primary screen, fluorescence polarization, HEK cells, FAbeta-B substrate; FAbeta-B cleavage; 0% vehicle, 100% cell-free pure enzyme wells; activation, % at 5.96 µM; actives 0.073% (n = 340,000);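 active means activation above the mean of all tested compounds plus 3 SD, set per screening campaign, cut at about 17% in these data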
TPT1 inh confirm: Candida albicans TPT1 inhibitors, confirmation, biochemical, fluorescence polarization, triplicate | shares compounds with TPT1 inhibitor | recombinant caTPT1, RNase T1 coupled | inhibition, % at 5 µM | actives 74% (n = 2,400);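 active means inhibition above the primary screen limit, the mean inhibition of all tested compounds plus 3 SD, cut at about 25% in these data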
RNase T1 inh: RNase T1 inhibitors, counter-screen for TPT1 inhibitor project, biochemical, fluorescence polarization; AID 2153, 2009; shares compounds with TPT1 inhibitor; inhibition, % at 5 µM; RNase T1 cleavage, 1536-well; actives 83% (n = 2,400);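 active means inhibition above the solvent-only control well mean plus 3 SD, limit set per screening run, cut at about 23% in these data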;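 further: plate controls were DMSO wells with enzyme for no effect and wells without RNase T1 for full effect; inhibitors block cleavage so intact labeled substrate keeps polarization high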
An asterisk follows results filed as active; / = no result given. Compounds with a hit are over-represented: about 1.4% of the library has one in this group of screens.

SMILES	TPT1 inhibitor	CRFBP-R2 agonist	IDE inh	HNF4A DNA FP	IDE cell activ	TPT1 inh confirm	RNase T1 inh
Cc1ccccc1C(=O)N1CCC(C(=O)N(C)CC(=O)Nc2cccc(F)c2)CC1	-1	0	-1	4	4	/	/
Cc1ccccc1NC(=O)c1nn(C)c2c1CS(=O)(=O)c1ccccc1-2	-2	-1	-1	6	-5	/	/
Cc1cc2c(cc1C)C(c1cccc([N+](=O)[O-])c1)CC(=O)N2 (configuration not stated)	53*	3	4	0	-1	19	32*
COc1ccc(/C=C2\Sc3ccc(C(=O)NCCCN4CCCC4)cc3N(C)C2=O)cc1OC	1	0	0	8	2	/	/
CC1(C)CNc2cc(N)ccc2S1	61*	2	1	6	1	32*	43*
Cc1c(Cc2ccccc2)c(=O)oc2cc(OCC(=O)N3CCC(C(=O)O)CC3)ccc12	-4	1	1	0	4	/	/
CCOC(=O)CC1C(=O)NCCN1C(=O)c1ccc(C)cc1 (configuration not stated)	1	0	-3	0	0	/	/
COc1ccc(NC(=O)COC(=O)CNC(=O)COc2ccccc2)cc1OC	/	-1	/	-5	5	/	/
CC(CC1C(C#N)=C(N)SC(N)=C1C#N)c1ccccc1 (configuration not stated)	60*	44	6	74	-1	29*	38*
O=C(Nc1cc(C(F)(F)F)ccc1Cl)c1ccncc1	-1	-1	6	-3	0	/	/
Cc1ccsc1C1NC(=O)c2c(sc3c2CCN(C)C3)N1 (configuration not stated)	61*	65*	12	16	-8	56*	65*
COc1ccc(/C=C/C=C2\N=C(SC)SC2=O)cc1	43*	5	3	5	-8	46*	56*
Nc1nc(N)c2ncc(C(=O)CCc3ccccc3)nc2n1	41*	6	10	5	-2	44*	56*
O=C(Sc1ccc(Cl)cc1)c1ccccn1	2	-1	8	1	-7	/	/
CN1/C(=C/C2CC(=O)N(c3cccc4ccccc34)C2=O)C(C)(C)c2ccccc21 (configuration not stated)	38*	1	4	18	-9	54*	68*
CN(C)c1ccc(-c2ccnc3c2CC(C)(C(=O)Nc2ccc(F)c(Cl)c2)O3)cc1 (configuration not stated)	/	/	/	-1	/	/	/
COc1ccc(-n2c(N)c(C(=O)NCc3ccco3)c3nc4ccccc4nc32)c(OC)c1	39*	0	1	3	4	10	17
Cn1c(N/N=C/c2cc3ccccc3nc2Cl)nc2ccccc21	69*	3	-1	60*	-8	10	19
O=[N+]([O-])c1ccc(/C=N/NC(=S)Nc2ccccc2F)o1	3	1	1	4	7	/	/
COc1cc(/C=N/NC(=O)c2cncc(Br)c2)cc([N+](=O)[O-])c1O	44*	11	7	11	3	49*	64*
NC(=O)c1nsc(C(=O)N(c2ccc3c(c2)OCO3)C(C(=O)NCC2CCCO2)c2ccc(F)cc2)c1N (configuration not stated)	-1	-1	0	-1	-4	/	/
O=C(O)C(Cc1ccccc1)N1C(=O)/C(=C/c2cccs2)SC1=S (configuration not stated)	/	4	/	-2	/	/	/
Cc1ccc(N=Cc2nc(/C=C/c3cccc([N+](=O)[O-])c3)oc2O)cc1	28*	-1	2	7	3	39*	51*
O=C(NCCCO)/C(=C/c1ccc(-c2cccc([N+](=O)[O-])c2)o1)NC(=O)c1ccccc1	-2	2	6	-2	1	/	/
CCn1ncc(Br)c1C(=O)Nc1cc(C)cc(C)c1	34*	-1	1	2	-1	7	13

Screens (PubChem BioAssay)
